This is a sample that favours compounds with a hit; in the whole collection about 8.1% have one here.
KB-V1 MDR tox: kills drug-selected multidrug resistant KB-V1 cells; 400,000 compounds, 3.4% hits; KB-V1 MDR cells viability, CellTiter-Glo, 72 h; Potency, µM (titrated, usually from 46.1 µM), most hits filed as cytotoxic; AID 1347076; note: % is set by controls: 0 for no effect and ±100 for the full control effect; nearly all actives have a fitted effect of over 60% in size
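Luminescent ATP read-out (CellTiter-Glo, 10 min) measures survival of drug-selected KB-V1 MDR cells after 72 h, 37 degrees C compound exposure. Medium: phenol-red-free DMEM, 10% FBS. Values from fitted concentration-response curves.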
ELG1 repair inh: blocks ELG1-dependent DNA repair in HEK293T cells; Potency, µM (titrated, usually from 46.1 µM), for the others: at the highest dose activity change, negative = inhibition, hits mostly inhibitors; AID 504467; HEK293T ELG1-luciferase reporter, luminescence, 16 h; DNA damage induced by 5-fluorouridine; 330,000 compounds, 2.3% hits; note: % is set by controls: 0 for no effect and ±100 for the full control effect; nearly all actives have a fitted effect of over 55% in size
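Luminescence from the luciferase reporter, measured 30 min after ONE-Glo reagent at room temperature, was the read-out. Beforehand, 2,000 cells per well were exposed for 16 hr at 37 °C to 5-fluorouridine together with compound or vehicle.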
KB-3-1 cytotox: kills parental KB-3-1 adenocarcinoma cells | 400,000 compounds, 1.4% hits | KB-3-1 viability, CellTiter-Glo ATP luminescence, 72 h | AID 1347075 | Potency, µM (highest dose often 46.1 µM), actives largely listed as cytotoxic; note: % is set by controls: 0 for no effect and ±100 for the full control effect; nearly all actives have a fitted effect of over 60% in size
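72 h, 37 °C compound treatment of KB-3-1 parental cells; CellTiter-Glo added, 10 min, luminescence read. Data corrected against DMSO-only plates and normalized before curve fitting.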
SW480 rerep: inducers of DNA re-replication in SW480 colon cancer cells; SW480 DNA re-replication, Hoechst DNA content imaging, 48 h; Potency, µM (titrated, usually from 46.1 µM), for inactives: top-dose re-replication activation, actives largely listed as activators; 340,000 compounds, 1.8% hits; AID 624297; note: % of control where 0% means no effect; nearly all actives have a fitted effect of over 55% in size
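Cells (250 per well) received 23 nL compound or DMSO by pin tool and were kept 48 hr at 37 C, 5% CO2. Nuclei were then stained with Hoechst for 40 min and scanned for DNA content.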
MCF10A rereplic: inducers of DNA re-replication in MCF 10A breast cells. MCF 10A DNA re-replication, Hoechst nuclear intensity, 48 h. Potency, µM (highest dose often 46.1 µM), without a hit: top-dose activity, positive = re-replication, usual class: activators. 350,000 compounds, 2.9% hits; note: % of control where 0% means no effect; nearly all actives have a fitted effect of over 50% in size
An asterisk follows results filed as active; i = inactive; ? = inconclusive; / = no result given. Calls come from the whole dose curve; as a rule, active = well fitted curve in the direction sought with a large enough effect; inconclusive = small, poorly fitted or top-dose-only effect, or another doubt; inactive = no such curve, though single readings can be large; an effect the other way counts as inactive or inconclusive. Potency is the fitted concentration of half-maximal effect.

SMILES	KB-V1 MDR tox	ELG1 repair inh	KB-3-1 cytotox	SW480 rerep	MCF10A rereplic
Cc1cc(C(=O)COC(=O)Cc2n[nH]c(=O)c3ccccc23)c(C)n1-c1cccc(C(F)(F)F)c1	21µM*	23µM*	?	-2%	17%
CN(Cc1ccccc1F)c1nc(-c2cccnc2)nc2ccccc12	?	?	?	-5%	?
CCOC(=O)C1=C(C)NC(C)=C(C(=O)OCC)C1C(=O)OCC(=O)NC1CCCCC1	?	10µM*	i	?	30%
CCOc1cc(/C=N/NC(=O)C2CCCC2)ccc1OC(C)C	i	7%	i	1%	0%
O=C(c1ccco1)N1CCN(C(=O)c2ccc(CS(=O)c3ccc(Br)cc3)o2)CC1 (stereo not given)	i	/	i	/	/
O=C(C[N+]1(CCO)CCOCC1)c1cccs1	i	/	i	/	/
O=C(N/N=C/c1ccccc1[N+](=O)[O-])c1ccc(COc2ccccc2-c2ccccc2)cc1	2.1µM*	?	?	-4%	-7%
CCN(Cc1ccc(OC)c(F)c1)C(=O)CCl	?	?	?	16µM*	?
COc1ccc(NC(=O)c2cc(-c3ccc(C)c(C)c3O)n[nH]2)cc1Cl	i	?	i	?	18µM*
O=C(NCCc1ccccn1)c1cc(-c2ccc(Cl)c(Cl)c2Cl)nc2ccccc12	5.8µM*	?	?	-2%	8%
Cc1ccc(S(=O)(=O)N(C)c2ccc3c(c2)C(=O)c2ccccc2-3)cc1	21µM*	/	?	/	/
CCS(=O)(=O)N1Cc2ccccc2CC1C(=O)OCC(=O)Nc1ccc(C)cc1 (stereo not given)	i	1%	i	-1%	-9%
CCOc1ccc(C2CC=C(C(C)=O)CN2S(=O)(=O)c2ccc(C)cc2)cc1 (stereo not given)	i	/	i	/	/
COc1ccc(/C=C/c2c(-c3ccc(OC)cc3)sc3ccc(N4CCOCC4)cc23)cc1	i	?	i	1%	8.2µM*
CN(CC(=O)Nc1c(Cl)cccc1Cl)C(=O)c1cc(-c2cccs2)nn1-c1ccccc1	4.1µM*	-17%	i	0%	?
CCN(CC)c1ccc2cc(-c3nc4ccccc4n3C)c(=O)oc2c1	0.41µM*	?	0.23µM*	0.58µM*	?
COCCn1c(N)c(N(Cc2ccccc2)C(=O)COc2ccccc2F)c(=O)[nH]c1=O	i	-6%	i	-9%	0%
O=C(Nc1ccccc1N1CCCCC1)c1cccc(Cl)c1	i	-17%	i	0%	21µM*
COc1ccc(NC(=O)CN(C)C(=O)c2ccc(NS(=O)(=O)c3ccc4[nH]c(=O)[nH]c4c3)cc2)cc1	?	?	i	-5%	2%
COc1ccc(OC)c(NC(=O)c2nc(S(=O)(=O)Cc3ccccc3)ncc2Cl)c1	?	?	4.1µM*	?	1.6µM*
Cc1ccc(NS(=O)(=O)c2cccc(C(=O)N3CCCCCC3)c2)cc1	i	-12%	i	3%	-3%
Cc1ccc(SCc2cc(=O)[nH]c(/N=C(\N)Nc3ccccc3Sc3ccccc3)n2)cc1	i	-1%	i	1%	2%
CCOc1ccc(C(=O)c2ccc(OCC)c(N)c2)cc1N	i	?	?	?	18µM*
CCN(CC)S(=O)(=O)c1cc(NC(=O)CSc2nc3c(cc2C#N)C(=O)CC(C)(C)C3)ccc1C	?	21µM*	?	?	?
CCCOc1ccc(CN(C(=O)Cc2coc3ccc(CC)cc23)C2CCS(=O)(=O)C2)cc1 (stereo not given)	i	/	i	/	/
SMILES	KB-V1 MDR tox	ELG1 repair inh	KB-3-1 cytotox	SW480 rerep	MCF10A rereplic
CCOC(=O)C1=C(C)NC(SCC(=O)OC)=C(C#N)C1c1ccc(C(=O)OC)cc1 (stereo not given)	i	-3%	i	8%	?
CN(c1ccccc1)c1nc(N)c(C#N)c(CC#N)c1C#N	7.3µM*	24%	15µM*	1%	10%
CC(=O)Nc1ccc(NC(=O)COC(=O)c2ccccc2OCc2cccc(Br)c2)cc1	i	/	i	/	/
O=S(=O)(Nc1cccc(-c2ccc(N3CCCCC3)nn2)c1)c1cccc(F)c1	i	/	i	/	/
Fc1ccc(C(CCNCc2ccccn2)c2ccc(Cl)cc2)cc1 (stereo not given)	i	-11%	i	4%	?
O=S(=O)(c1ccc(Br)c2nsnc12)N1CCOCC1	i	14%	i	?	21µM*
c1ccc(CCNc2nc3ccccc3s2)cc1	18µM*	?	i	-3%	?
CCCOc1ccc(/C=N/Nc2cccc([N+](=O)[O-])c2)c(O)c1	i	?	?	10%	?
CCCCC/C=C\C/C=C\CCCCCCCC(=O)O	/	/	/	-6%	?
N#Cc1nc(-c2ccc(OCc3ccc(Cl)cc3)cc2)oc1N1CCCC1	?	/	i	/	/
O=C(NCC1CCCO1)C(=O)N/N=C/c1cc(Cl)ccc1O (stereo not given)	i	?	i	15µM*	7%
CC(C)(C)c1ccc(C(=O)Nc2ccc(C(=O)NCc3cccnc3)cc2)cc1	i	0.52µM*	i	?	27%
COc1ccc(-c2cc(C(=O)OCC(=O)N3CCOCC3)c3ccccc3n2)cc1	?	21µM*	i	20%	16µM*
Cc1cc(C)cc(Cn2cc(CN3CC(N4CCN(CCO)CC4)CS3(=O)=O)nn2)c1 (stereo not given)	i	/	i	/	/
Oc1c(Cl)cc(Cl)c2cccnc12	i	2.3µM*	?	3.8µM*	6.7µM*
COc1ccc(N2CCN(c3oc(-c4ccc(OC)c(OC)c4)nc3C#N)CC2)cc1	i	2%	i	0%	-35%
Cn1c(SCC(=O)Nc2ccccc2-c2ccccc2)nnc1-c1ccco1	18µM*	-7%	i	?	10%

High-throughput results as filed in PubChem BioAssay.
